Source: PubChem
aSyn UTR inh: MLPCN primary screen, SNCA 5' untranslated region; alpha-synuclein 5'UTR reporter, inhibitor activity; inhibition, % (tested at 7.5 µM); hit rate 0.82% among 300,000; AID 1813; in the data active means inhibition above about 60%; inconclusive means no clear call, values can overlap the other calls;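 further: H4 neuroglioblastoma cells stably carrying SNCA 5'UTR luciferase fusion; 0% = DMSO wells and 100% = positive control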
697 NFkB inh: lowers PMA/ionomycin-induced NF-kB signal in 697 B cells. 697 B-cell NF-kB luciferase reporter, 16 h. inhibition, % at 4 µM. hit rate 0.33% among 330,000. AID 435022; in the data active means inhibition above about 35%
CSC inhib: cancer stem cell inhibition. cancer stem cell-like cells viability, luminescence. inhibition, % at 7.5 µM. hit rate 1.1% among 300,000. AID 2717; in the data active means inhibition above about 75%; inconclusive means no clear call, values can overlap the other calls; tested in HMLE shEcad cells
Gli-Sufu block: blocks Gli-Sufu signaling in a luciferase reporter | hit rate 0.74% among 340,000 | AID 588413 | inhibition, % at 5 µM | Sufu-KO-LIGHT fibroblasts, Gli luciferase reporter luminescence;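 active means inhibition above about 55%, limit read from the data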;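 further: 0% = DMSO-treated cells and 100% = wells with medium but no cells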
Mdm2 MdmX PPI: inhibitors of human Mdm2/MdmX interaction; SaOS-2 split-luciferase Mdm2/MdmX complementation, luminescence; hit rate 3% among 330,000; inhibition, % at 8 µM;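 active means inhibition of at least 50% at 8 µM in the primary screen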
Jurkat NFkB inh: inhibitors of the PMA/ionomycin-induced NF-kB reporter in Jurkat cells; hit rate 0.53% among 330,000; inhibition, % at 4 µM; PMA/ionomycin-induced NF-kB luciferase reporter, luminescence; in the data active means inhibition above about 50%
Numbers without * were called inactive; ? = inconclusive; / = no result shown. Hits are enriched below; roughly 4.5% of the tested compounds scored in any of these assays.

SMILES	aSyn UTR inh	697 NFkB inh	CSC inhib	Gli-Sufu block	Mdm2 MdmX PPI	Jurkat NFkB inh
C=CCc1cccc(CNc2nc3ccccc3n2CC)c1O	36	12	/	2	14	9
OCCN=C1CCCc2c1[nH]c1ccc(Br)cc21	62*	4	7	-8	36	0
Cc1ccccc1Cn1c(O)c(N=NC(=S)Nc2ccccc2F)c2ccccc21	73*	0	2	6	40	10
CC(C)c1cccc(C(C)C)c1OC(=O)[C@H]1OC(C(C)(C)C)=C[C@@H]1c1ccccc1	/	12	21	2	1	14
Cc1ccc(C)c(NC(=O)c2cc(-c3ccccc3)nn2-c2ccccc2)c1	5	12	89*	12	16	14
O=C(Oc1ccc(Cl)c2cccnc12)c1cccc([N+](=O)[O-])c1	2	-3	108*	-6	-1	4
O=C(CN(c1ccc(Cl)cc1)S(=O)(=O)c1ccc(Cl)c([N+](=O)[O-])c1)NCCc1ccccc1	106*	29	58	12	30	-10
CC(=O)Nc1ccc2c(c1)nc1n2CCSC1	-3	6	14	-3	10	0
O=C(CN1CCC(NC(=O)c2cccc(F)c2)CC1)Nc1ccc(Br)cc1	68*	-69	/	-12	38	-33
Cc1ccc(C)c(N2CCN(C(=O)c3ccc4c(c3)c(C)c(C)n4C)CC2)c1	13	-7	82*	-27	32	-2
Oc1ccc(/C=N/NC(=S)NCCN2CCOCC2)c(O)c1	4	-20	-4	-7	-16	-3
CN(C(=O)c1cccc(NC(=O)Cc2ccc(NC(=O)C3CCN(C(=O)CCc4ccccc4)CC3)cc2)c1)C1CCCCC1	/	/	/	9	/	/
COc1ccc(N(CC(=O)NCc2ccc3c(c2)OCO3)S(=O)(=O)c2ccc(O)c(C(=O)O)c2)cc1	/	/	/	-3	/	/
COc1cc(/C=C2\C(=O)ON=C2c2ccc(Cl)cc2)ccc1O	-25	-13	87*	-2	35	-5
CC1Cc2c([nH]c3ccccc23)C2c3ccccc3CN12 (stereo not drawn)	-14	-8	-1	7	19	-5
COc1ccc(CN2C(=O)c3ccccc3C(/C=N\OCc3ccc(F)cc3)C2=O)cc1 (stereo not drawn)	-17	14	-10	1	44	4
Cc1ccc(-n2c(=O)[nH]c3ncccc3c2=O)cc1	-6	8	-18	-3	-10	11
Cc1cc(C(=O)N/N=C/c2ccc(-c3ccc([N+](=O)[O-])cc3C)o2)n[nH]1	12	20	-4	-8	2	-1
O=C(C[C@H]1C/C=C\CC[C@H](Cc2ccc(F)cc2)C(=O)O[C@H](c2ccccc2)CNC1=O)N[C@H](CO)Cc1ccccc1	/	-2	-7	10	42	-3
COc1ccc(/C=N/NC(=O)c2cc(C34CC5CC(CC(C5)C3)C4)[nH]n2)cc1O	-2	3	97*	2	18	-2
O=C(NC(=S)NNC(=O)[C@H]1C[C@@H]1c1ccccc1)c1cccc(F)c1	67*	6	18	1	10	0
CC12CCC(=O)N1C(C(=O)Nc1ccc(Cl)c(S(=O)(=O)N3CCCCC3)c1)CS2 (stereo not drawn)	-7	-13	26	14	36	2
N/C(=N\OC(=O)c1cc([N+](=O)[O-])ccc1Cl)c1ccccn1	-82	-19	-6	7	35	-1
COC(=O)c1sc(NC(=O)c2cccc([N+](=O)[O-])c2)c(C(N)=O)c1C	28	13	3	11	3	3
CC(=O)N1c2ccc(Cl)cc2C2C=CCC2C1c1cccc2ccccc12 (stereo not drawn)	/	/	78*	30	/	/
SMILES	aSyn UTR inh	697 NFkB inh	CSC inhib	Gli-Sufu block	Mdm2 MdmX PPI	Jurkat NFkB inh
Clc1ccc(-c2ccc(/C=N/Nc3cc(N4CCOCC4)nc(N4CCOCC4)n3)o2)cc1	-13	-8	93*	-4	43	-4
COc1ccc(CNC(=O)C(c2ccncc2)N(C(=O)Cc2cccs2)c2ccccc2)cc1 (stereo not drawn)	/	/	/	1	/	/
O=C(Nc1cccc(-c2csc(Nc3cccc(C(F)(F)F)c3)n2)c1)c1ccccc1	-14	-24	130*	2	43	-9
c1ccc(CCNc2ccnc3cc4ccccc4cc23)cc1	117*	/	/	83*	/	/
CN(C)c1ccc(NC(=S)c2ccccn2)cc1	97*	/	8	51	/	/
Cc1ccc(SCC(=O)OCC(=O)NC2CCCCCC2)cc1	0	15	/	4	-6	13
CN(C)CCCNC(=O)C[C@H]1C[C@H](C(=O)N2CCCCC2)[C@@]2(C)c3[nH]c4cc(-c5ccco5)ccc4c3CCN2C1=O	/	7	/	2	41	/
COC(=O)c1ccc(C23CC4(C2)[C@H](CN(Cc2ccc(C(F)(F)F)cc2)[C@@H]4c2ccccc2)C3c2ccc(C(F)(F)F)cc2)cc1 (stereo partly drawn)	18	16	/	/	8	16
O=C(COC(=O)c1cc(S(=O)(=O)N2CCOCC2)ccc1O)Nc1ccc2c(c1)OCO2	/	13	-1	-3	-8	17
O=C(Nc1ccc(OC(F)F)c(Cl)c1)Nc1ccc2c(c1)OCO2	-26	-53	98*	-5	40	-20
CCOc1ccc(OCC(=O)Nc2nccs2)cc1	69*	23	-8	-56	-46	8
CN1CCC(OC(=O)c2cccc(Cl)c2)CC1	-6	-8	117*	9	0	-17
COC(=O)c1cc(C(=O)N2CCN(c3ncccn3)CC2)cc([N+](=O)[O-])c1	15	5	-10	-8	-14	9
O=C(NCCc1ccccc1)c1cc(=O)c2ccccc2o1	-48	3	-17	19	-5	-8
Cc1cc(N/N=C/c2ccc(O)c(C)c2O)nc(-c2ccccc2O)n1	87*	/	113*	-4	/	/
COC(=O)c1sc(NC(=O)CSc2nc3cccnc3n2C)nc1C	-5	6	/	41	7	-13
CCCOc1ccc(C(=O)Nc2ccc(S(=O)(=O)Nc3cc(C)nc(C)n3)cc2)cc1	2	-4	0	7	-12	7
CCCOc1ccc(C2=NNC(=O)CC2)cc1	77*	-2	-3	-13	43	-17
O=C(COCC(=O)Nc1cccc(C(F)(F)F)c1)Nc1cccc(C(F)(F)F)c1	-11	-3	77*	9	-4	4
N#Cc1c(NC(=O)CCCC(=O)O)sc2c1CCCCC2	90*	-11	2	-16	-65	-6
CC1CCN(c2ccc(-c3ccc(NC(=O)C(F)(F)F)cc3)nn2)CC1	71*	-158	47	-42	21	-99
COc1ccc(OCCCC(=O)Nc2ncn[nH]2)cc1	-2	-3	-8	-1	-2	9
CC1=NN(c2nc3ccccc3[nH]2)C(=O)/C1=C/N(C)C	/	-16	91*	-25	29	7
Cc1ccc2nc(-c3ccc(-c4cccc(Cl)c4)cc3)c(NCc3ccccc3)n2c1	-68	-32	91*	5	-17	-25
O=C(/C=C/c1cccc([N+](=O)[O-])c1)c1ccc([N+](=O)[O-])o1	71*	/	42	-8	/	/
CCN=C1S/C(=C\c2cn(CC(=O)NCc3ccco3)c3ccccc23)C(=O)N1CC	65*	23	/	18	33	-11
